Compound activity: PubChem, National Center for Advancing Translational Sciences (NCATS)
HT1080 IDH1KD tx: toxicity to HT-1080 IDH1 knockdown cells (counter line); Potency, µM (doses to about 46.1 µM), without a hit: top-dose activity, negative = toxicity, usual class: cytotoxic; HT-1080 IDH1 knockdown viability, ATP luminescence, 48 h; 360,000 compounds, 2% hits;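 further: potency means the concentration at half of the fitted maximal effect; 0% = DMSO wells and -100% = cell-free medium wells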
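Cytotoxicity counter-line: IDH1KD HT-1080, 48 h, CellTiter-Glo. Curves classed by r2, magnitude and activity.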
HT1080-NT tox: kills 2HG-producing HT-1080-NT fibrosarcoma cells; HT-1080-NT fibrosarcoma viability, CellTiter-Glo ATP luminescence, 48 h; Potency, µM (highest dose often 46.1 µM), inactives show top-dose activity, negative = less viability, most hits filed as cytotoxic; 360,000 compounds, 1.6% hits;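 further: NT is the 2HG producing partner of a matched IDH1 knockdown line; potency means the concentration at half of the fitted maximal effect; 0% = DMSO-treated cells and -100% = media-only wells without cells; nearly all actives have a fitted effect of over 55% in size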
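Read-out is CellTiter-Glo luminescence after 10 minutes at room temperature, following 48 hours' compound treatment of HT-1080-NT cells (750 cells/well, RPMI, 5% FBS, 37 degrees C).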
ALOX12 inh: ALOX12 (human) lipoxygenase inhibition; P18054; purified 12hLO, xylenol orange hydroperoxide absorbance; Potency, µM (top dose mostly 108 µM), for the others: at the highest dose activity change, negative = inhibition, hits mostly inhibitors; 580,000 compounds, 1.1% hits; further: potency means the concentration at half of the fitted maximal effect
Target sequence (P18054 whole entry, looked up): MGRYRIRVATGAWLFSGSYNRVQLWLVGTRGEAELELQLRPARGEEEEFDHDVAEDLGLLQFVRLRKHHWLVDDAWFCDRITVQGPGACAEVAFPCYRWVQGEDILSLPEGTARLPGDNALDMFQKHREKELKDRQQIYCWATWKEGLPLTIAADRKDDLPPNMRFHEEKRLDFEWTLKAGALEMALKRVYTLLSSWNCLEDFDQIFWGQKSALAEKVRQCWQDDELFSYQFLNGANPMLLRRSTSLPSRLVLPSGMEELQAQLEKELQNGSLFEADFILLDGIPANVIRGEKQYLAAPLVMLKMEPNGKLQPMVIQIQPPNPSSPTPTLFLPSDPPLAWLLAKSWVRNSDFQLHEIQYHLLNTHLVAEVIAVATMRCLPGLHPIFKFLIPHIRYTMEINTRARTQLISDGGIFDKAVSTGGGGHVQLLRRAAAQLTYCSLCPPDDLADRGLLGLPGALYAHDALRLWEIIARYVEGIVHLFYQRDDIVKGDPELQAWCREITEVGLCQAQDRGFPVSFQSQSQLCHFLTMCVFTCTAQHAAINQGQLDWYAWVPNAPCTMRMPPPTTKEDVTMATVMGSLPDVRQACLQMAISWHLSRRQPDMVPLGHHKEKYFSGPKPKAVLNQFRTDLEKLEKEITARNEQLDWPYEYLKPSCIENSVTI
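Hydroperoxide product was detected by ferrous iron/xylenol orange as the 573 to 405 nm absorbance ratio. Arachidonic acid at 40 uM (final) was turned over for 30 min at room temperature by 150 nM human 12hLO, pH 7.0 Hepes buffer, after 15 min compound preincubation.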
TDP1 cell noCPT: qHTS for Inhibitors of human tyrosyl-DNA phosphodiesterase 1 (TDP1): qHTS in cells in absence of CPT; DT40 Tdp1-/- hTDP1 cells, no CPT, ATP luminescence, 48 h; Potency, µM (series often up to 46.2 µM), without a hit: at the highest dose activity change, negative = growth inhibition, most hits filed as inhibitors; 420,000 compounds, 15% hits; AID 686978, 2013; further: potency means the concentration at half of the fitted maximal effect; nearly all actives have a fitted effect of over 55% in size
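A cellular qHTS used chicken DT40 cells lacking endogenous Tdp1 but carrying stably transfected human TDP1. Compounds were applied without camptothecin, and cell growth kinetics were judged by ATP-dependent luminescence after ≥48 hr.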
IL1B secr inh: inhibitors of inflammasome signaling (IL-1 beta secretion); THP-1 LPS/ATP IL-1B secretion, AlphaLISA, 16 h; hits give low values; activity change, % at 57.5 µM; 360,000 compounds, 4.7% hits; in the data active means activity change below about -50%; inconclusive means mostly about -30% to -49%
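THP-1 cells pretreated 1 hr with compounds (up to 57.5 uM final), then stimulated with LPS (250 ng/mL final) plus ATP (1.25 mM final); secreted IL-1B measured by AlphaLISA after 16 hr, decreased signal indicating inhibition.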
DT40 TDP1 CPT: DT40-hTDP1 cell growth loss with CPT. chicken DT40 Tdp1-/-;hTDP1 cells + 20 nM CPT, ATP luminescence, 48 h. 420,000 compounds, 12% hits. Potency, µM (titrated, usually from 46.2 µM), without a hit: at the top dose activity change, negative = growth inhibition, most hits filed as inhibitors; further: potency means the concentration at half of the fitted maximal effect; nearly all actives have a fitted effect of over 55% in size
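Chicken DT40 Tdp1-/- cells stably complemented with human TDP1 were seeded at 400 cells/well in medium containing 20 nM camptothecin, exposed to pin-transferred compounds, and grown at 37 °C for at least 48 hr. Viability was read as ATP luminescence.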
* = called active by the depositor; ? = inconclusive; / = no result shown; [ ] = remark or other dose. The full list was thinned out, with hits kept by preference. Unless noted, the call rests on the fitted dose curve; in most records, active means well fitted curve in the direction sought with a large enough effect; inconclusive means small, poorly fitted or top-dose-only effect, or another doubt; inactive means no such curve, though single readings can be large; an effect the other way counts as inactive or inconclusive. Unless noted, on the % scale 0 is the no-effect control and ±100 the full control effect.

SMILES | HT1080 IDH1KD tx | HT1080-NT tox | ALOX12 inh | TDP1 cell noCPT | IL1B secr inh | DT40 TDP1 CPT
COc1ccc(NS(=O)(=O)c2cccc(C(=O)OCC(=O)N3CCN(c4ccc(OC)cc4)CC3)c2)cc1 | -20.2% | -4.2% | / | 13µM* | -10.9 | 13µM*
CC(NCc1cccs1)C(=O)NC1CCCCC1 (configuration not stated) | 11.9% | 2.1% | -14.7% | -0.8% | -62.2* | -29.6%
COc1ccc(N2CCN(CC(=O)Nc3ccccc3C(=O)NC(C)c3ccccc3)CC2)cc1 (configuration not stated) | -5.3% | -0.7% | -0.3% | 20.6µM* | -28.2 | ?
COc1ccccc1CNC(=O)N1CCN(Cc2ccc(Br)s2)CC1 | / | / | -13.0% | / | / | /
Cc1ccc(C=NNc2ccc([N+](=O)[O-])cn2)cc1 | 21.1% | 10.4% | -4.7% | -28.3% | -9.6 | ?
Cc1ccc(N(Cc2ccccc2)C(=O)c2cccc(S(=O)(=O)N3CC(C)OC(C)C3)c2)cc1 (configuration not stated) | -6.2% | -12.0% | -12.3% | 16.4µM* | -28.7 | 20.6µM*
O=Cc1cn(CC(=O)Nc2ccccc2)c2ccccc12 | -4.4% | 1.5% | ? | ? | 19.6 | ?
CC(C)=CC/C=C1\CCC(C(=O)O)C(C(=O)O)C1 (configuration not stated) | 16.3% | 20.8% | -1.8% | 0.0291µM* | 27.9 | ?
CCCc1nc2ccc(Cl)cn2c1Cc1ccc(C)cc1 | ? | -17.5% | ? | 23.1µM* | 37.7 | 23.1µM*
CSc1ccc(CN(C)C(=O)c2cccc(S(=O)(=O)N3CCN(Cc4ccccc4)CC3)c2)cc1 | -18.0% | ? | 5.7% | 13µM* | -71.5* | 16.4µM*
CCc1ccc(NCc2cc(=O)n3[nH]c(-c4ccccc4)nc3n2)cc1 | / | / | 8.91µM* | / | / | /
CCCn1nc(C(=O)NCC(c2cccs2)N(C)C)c2ccccc2c1=O (configuration not stated) | / | / | 28.1% | / | / | /
C=CCC[C@H](Cc1ccc(F)cc1)C(=O)OC[C@@H](C)NC(=O)[C@H](CC=C)CC(=O)NCCO | 11.4% | 18.3% | -8.1% | ? | -0.3 | -23.4%
CCN(CC)c1ccc(C2Nc3cccc4cccc(c34)N2)cc1 | -6.0% | -13.3% | ? | 16.4µM* | -7.8 | ?
CC(NC(=O)CCc1ncc(-c2ccc(F)cc2F)o1)c1ccc2c(c1)OCO2 (configuration not stated) | / | / | -17.7% | / | / | /
COc1ccc(CNC(=S)N/N=C/c2ccc(OC)c(OC)c2)cc1 | ? | -9.4% | 140.4% | 1.8% | 7.8 | 3.2%
O=C(Nc1ccccc1)C1CCCN1c1ncnc2ccccc12 (configuration not stated) | / | / | 28.3% | / | / | /
CCOC(=O)C1(CCOc2ccccc2)CCN(Cc2cccc(-n3cccn3)c2)CC1 | ? | -13.7% | -8.7% | 16.4µM* | 2.7 | 16.4µM*
COc1ccc(C(=O)NCC(c2ccco2)S(=O)(=O)c2ccc(F)cc2)cc1 (configuration not stated) | / | / | -0.7% | ? | / | ?
C=CCc1c(C)nc(C)nc1N/N=C/c1ccccc1O | -23.4% | 6.3% | 19.1% | 23.1µM* | 11.8 | 25.9µM*
COCc1cc(CNC(=O)c2cn(C3CCC(N)CC3)nn2)[nH]n1 (configuration not stated) | / | / | 14.7% | / | / | /
Cc1cccc(NS(=O)(=O)c2c(C)nn(C)c2C)c1C | / | / | 1.2% | / | / | /
CO[C@H]1C(=O)N(C2CCN(S(=O)(=O)c3cccs3)CC2)[C@H]1c1ccncc1 | / | / | 7.5% | / | / | /
CSCCC(=O)NCCc1ccsc1 | / | / | -2.6% | / | / | /
CCOc1ccc2c(ccc(/C=C/c3cc(C)c4cccnc4c3O)[n+]2C)c1 | 23.1µM* | ? | / | 5.17µM* | ? | 2.59µM*
SMILES | HT1080 IDH1KD tx | HT1080-NT tox | ALOX12 inh | TDP1 cell noCPT | IL1B secr inh | DT40 TDP1 CPT
CNc1nc(NCCCN2CCCC2=O)c2sccc2n1 | 0.0% | 11.1% | -7.0% | -2.3% | -11.4 | 1.6%
Cc1ccc(NC(C(=O)c2ccccc2)c2ccccc2)cc1 (configuration not stated) | ? | 23.1µM* | ? | 13µM* | -73.4* | ?
CCN(C(=O)C(=O)c1c(C)[nH]c2ccccc12)c1cccc(Cl)c1 | / | / | 11.6% | / | / | /
Cc1ccc2nc(NC(=O)C(NS(=O)(=O)c3cccc4nsnc34)C(C)C)sc2c1 (configuration not stated) | -5.3% | 6.7% | -15.8% | ? | 50.8 | 29.1µM*
CCCn1c(-c2cc(OC)c(OC)c(OC)c2)nc2c1c(=O)[nH]c(=O)n2Cc1ccccc1 | -28.4% | -11.6% | ? | -97.5% | 3.5 | 3.26µM*
COc1cc2nc(N3CCN(C)CC3)nc(NC3CCN(C)CC3)c2cc1OC | -12.1% | -9.6% | / | 11.2µM* | / | 8.91µM*
C#Cc1ccc([C@H]2C=C(C(=O)Nc3ccccc3)O[C@@H](OCc3ccc(CO)cc3)C2)cc1 | -15.3% | ? | / | ? | -57.2* | ?
CCNc1ncnc2sc3c(c12)CCN(S(=O)(=O)c1ccccc1)C3 | / | / | 5.5% | / | / | /
Cc1ccc(C)c(SCC(=O)Nc2cccc(S(=O)(=O)NC3=NCCCCC3)c2)c1 | -9.6% | -4.4% | 9.8% | ? | -10.6 | -26.7%
O=c1nc2sc3ccccc3n2c(=O)n1-c1cccc(Cl)c1 | -16.9% | -7.7% | / | ? | 0.3 | ?
CC(=O)c1ccc(Nc2ccc3cc(S(=O)(=O)N4CCCC4)ccc3n2)cc1 | / | / | ? | ? | / | 20.6µM*
N#CC1=C(N)n2c(s/c(=C\c3ccco3)c2=O)=C(C#N)C1c1ccco1 (configuration not stated) | -6.4% | -18.4% | 12.6µM* | ? | -3.5 | ?
CC(C)C(=O)Nc1ccc2c(ccn2CCN2CCOCC2)c1 | / | / | -46.7% | / | / | /
Cn1nc(C(=O)N2CCOCC2)cc1C(=O)Nc1cc(Cl)cc(Cl)c1 | / | / | 8.8% | / | / | /
CC(C)N(C)S(=O)(=O)c1ccc(Cl)c(C(=O)Nc2nnc(C3CCCCC3)s2)c1 | / | / | 16.8% | / | / | /
Cc1ccc(-c2nc3nc(CN4CCCC4)cc(=O)n3[nH]2)cc1 | / | / | -5.9% | / | / | /
CCOC(=O)c1nc(Nc2ccc(C)cc2)c2ccccc2n1 | -21.3% | -20.7% | 163.3% | 13µM* | ? | 20.6µM*
COc1cc(/C=N/NC(=S)Nc2cccc(Cl)c2C)ccc1OCC(=O)N1CC(C)OC(C)C1 (configuration not stated) | -15.5% | -1.5% | 44.7µM* | 14.6µM* | -25.7 | 14.6µM*
COC(=O)c1cn(C(=O)c2ccc(OC)cc2)c2ccccc12 | 4.61µM* | ? | -4.5% | 4.61µM* | 7.8 | 8.2µM*
